Shown are actives, neighbours in structure and some others; about 21% of the full set was active somewhere.
IL-1B inflam inh = inhibitors of inflammasome signaling (IL-1 beta secretion); THP-1 LPS/ATP IL-1B secretion, AlphaLISA, 16 h; active compounds read low; activity change, % at 57.5 µM; 360,000 tested, 4.7% active; in the data active = activity change below about -50%; inconclusive = mostly about -30% to -49%; also: % is scaled to controls: 0 for no effect and ±100 for the full control effect
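Secreted IL-1B measured by AlphaLISA bead assay after 16 h compound exposure of THP-1 cells; compounds (final up to 57.5 uM) added 1 h before LPS (250 ng/mL) and ATP (1.25 mM) stimulation; lower signal means less secretion.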
D3 ag = agonists of human D3 dopamine receptor; max activation, %; P35462; D3R DiscoveRx beta-arrestin cells, luminescence, 90 min; 410,000 tested, 0.58% active; AID 652048; in the data active = max activation above about 30%; also: 0% is about no effect
Target sequence (P35462 whole entry, looked up): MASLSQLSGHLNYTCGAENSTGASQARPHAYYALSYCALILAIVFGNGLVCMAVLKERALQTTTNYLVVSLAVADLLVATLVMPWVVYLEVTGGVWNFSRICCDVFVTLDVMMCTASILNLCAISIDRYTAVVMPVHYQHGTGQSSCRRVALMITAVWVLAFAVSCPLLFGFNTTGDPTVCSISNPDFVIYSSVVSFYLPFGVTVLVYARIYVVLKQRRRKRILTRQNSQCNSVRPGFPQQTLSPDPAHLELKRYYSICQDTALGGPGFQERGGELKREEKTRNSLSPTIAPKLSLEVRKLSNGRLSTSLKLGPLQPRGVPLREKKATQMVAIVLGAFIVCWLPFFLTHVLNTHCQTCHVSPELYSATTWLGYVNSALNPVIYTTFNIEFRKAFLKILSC
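Agonist mode: compounds and dopamine controls were applied to plated cells for 90 min at 37 degrees C after an overnight attachment at 1500 cells/well. Luminescent read-out followed 30 - 60 minutes at room temperature with DiscoveRx detection reagent.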
TDP1 cell CPT = DT40-hTDP1 cell growth loss with CPT; chicken DT40 Tdp1-/-;hTDP1 cells + 20 nM CPT, ATP luminescence, 48 h; Potency, µM (titrated, usually from 46.2 µM), inactives show at the highest dose activity change, negative = growth inhibition, usual class: inhibitors; 420,000 tested, 12% active; AID 686979; also: potency is read from the fitted curve at half-maximal effect; % is scaled to controls: 0 for no effect and ±100 for the full control effect; nearly all actives have a fitted effect of over 55% in size
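Chicken DT40 Tdp1-/- cells complemented with human TDP1, 400 cells/well, exposed to compounds plus 20 nM camptothecin for at least 48 h at 37 C; viability read as ATP content by CellTiter-Glo luminescence.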
DT40 TDP1 no CPT = qHTS for Inhibitors of human tyrosyl-DNA phosphodiesterase 1 (TDP1): qHTS in cells in absence of CPT; AID 686978, 2013; DT40 Tdp1-/- hTDP1 cells, no CPT, ATP luminescence, 48 h; 420,000 tested, 15% active; Potency, µM (highest dose often 46.2 µM), inactives show at the highest dose activity change, negative = growth inhibition, most hits filed as inhibitors; also: potency is read from the fitted curve at half-maximal effect; % is scaled to controls: 0 for no effect and ±100 for the full control effect; nearly all actives have a fitted effect of over 55% in size
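Readout: luminescence from CellTiter-Glo after 30 min in the dark at RT. Cells: DT40 Tdp1-/- with stable hTDP1, 400/well. Exposure: compounds alone, ≥48 hr, 37 °C.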
ClpP mod = qHTS Assay for Activators of ClpP; ATP-dependent Clp protease proteolytic subunit (Bacillus subtilis (strain 168)), P80244; Potency, µM (top dose mostly 57.5 µM), without a hit: top-dose activity change, negative = active; purified B. subtilis ClpP, FRET peptide cleavage, 20 min; 340,000 tested, 1.9% active; active = well fitted falling curve with a large enough effect; inconclusive = small, poorly fitted or top-dose-only effect; inactive = no such curve, though single readings can be large or run the other way; also: potency is read from the fitted curve at half-maximal effect; the source files actives as falling curves though it sought activators and does not explain the sign; nearly all actives have a fitted effect of over 65% in size
Target sequence (P80244 whole entry, looked up): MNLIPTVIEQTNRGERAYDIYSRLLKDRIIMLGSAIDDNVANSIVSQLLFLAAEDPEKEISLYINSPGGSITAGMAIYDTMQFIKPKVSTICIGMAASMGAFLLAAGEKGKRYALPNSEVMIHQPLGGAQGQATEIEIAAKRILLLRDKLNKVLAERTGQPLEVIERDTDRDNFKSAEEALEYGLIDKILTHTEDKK
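FRET quenching reversal measured ClpP activation: 10 microg/mL B. subtilis ClpP at pH 8 with the FRET-FV decapeptide, read at 430 nm after 320 nm excitation. The 20-min minus 0-min signal was scaled between DMSO/no-enzyme wells and ADEP (5.8 microM final).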
DRD3 antagonist = D3 dopamine receptor (human) antagonism; D3R cells, DiscoveRx beta-arrestin luminescence, antagonist mode; active compounds read low; max response, negative = inhibition, %; 360,000 tested, 2.5% active; in the data active = max response below about -50%; inconclusive = no clear call, values can overlap the other calls; also: % is scaled to controls: 0 for no effect and ±100 for the full control effect
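Cells expressing the human receptor were seeded at 1500 cells/well, incubated overnight at 37 degrees C in 5% CO2, then exposed to library compounds with dopamine controls for 90 minutes at 37 degrees C before luminescent detection.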
Numbers without * were called inactive. Unless noted, calls follow the shape of the dose curve; as a rule, active = well fitted inhibition curve with a large enough effect; inconclusive = small, poorly fitted or top-dose-only effect; inactive = flat fitted curve, though single readings scatter.

Results for O=C1CC2(CCCC2)CC(=O)N1CCCCN1CCN(c2ncccn2)CC1 ?
IL-1B inflam inh: -7; D3 ag: -89; TDP1 cell CPT: -6%; DT40 TDP1 no CPT: -1%; ClpP mod: -4%; DRD3 antagonist: -100*

What do the screens show for `O=C(NCc1cn2ccccc2n1)C1CCC(=O)N(Cc2ccccc2F)C1` (configuration not stated)?
IL-1B inflam inh: 3; D3 ag: 2; TDP1 cell CPT: 3%; DT40 TDP1 no CPT: 2%; ClpP mod: 4%; DRD3 antagonist: 2

What do the screens show for `CN=C(C[N+](=O)[O-])NCCSCc1ccc(CN(C)C)o1`?
IL-1B inflam inh: -7; D3 ag: -66; TDP1 cell CPT: -7%; DT40 TDP1 no CPT: 26%; ClpP mod: -2%; DRD3 antagonist: -59*

What do the screens show for `CCCCCCN=C1CC(C)(C)CC(=O)/C1=C(/O)CCC`?
IL-1B inflam inh: inconclusive; D3 ag: 1; TDP1 cell CPT: inconclusive; DT40 TDP1 no CPT: 16µM*; ClpP mod: 1%; DRD3 antagonist: 8

What do the screens show for `CN1CCN(NC(=O)Nc2cc(Cl)cc(Cl)c2)CC1`?
IL-1B inflam inh: inconclusive; D3 ag: -4; TDP1 cell CPT: inconclusive; DT40 TDP1 no CPT: inconclusive; ClpP mod: 1%; DRD3 antagonist: -5

What do the screens show for `CC1(C)CC(=O)CC2(C1)NCC(c1ccccc1)c1c2[nH]c2ccccc12` (configuration not stated)?
IL-1B inflam inh: -69*; D3 ag: 5; TDP1 cell CPT: inconclusive; DT40 TDP1 no CPT: inconclusive; ClpP mod: 0%; DRD3 antagonist: 5

What do the screens show for `NC(=O)C1C2CCC(C2)C1C(N)=O` (configuration not stated)?
IL-1B inflam inh: 15; D3 ag: 0; TDP1 cell CPT: inconclusive; DT40 TDP1 no CPT: -19%; ClpP mod: 1%; DRD3 antagonist: -7

How did CCOC(=O)c1cc2c(=O)n3cccc(C)c3nc2n(CCCOC)c1=NC(=O)c1cccnc1 do in these assays?
IL-1B inflam inh: inconclusive; D3 ag: 10; TDP1 cell CPT: -28%; DT40 TDP1 no CPT: 23µM*; ClpP mod: 16µM*; DRD3 antagonist: 17

Results for COc1cc(OC)c(C(=O)C=Cc2ccc(OC)c(OC)c2)c(OC)c1 ?
IL-1B inflam inh: -101*; D3 ag: -5; TDP1 cell CPT: inconclusive; DT40 TDP1 no CPT: inconclusive; DRD3 antagonist: inconclusive

What do the screens show for `C=CCn1c(=O)[nH]c(=O)c2c(N)c(C(=O)c3ccc(OC)cc3)sc21`?
IL-1B inflam inh: 2; D3 ag: -4; TDP1 cell CPT: -4%; DT40 TDP1 no CPT: inconclusive; DRD3 antagonist: 6

How did CCOc1ccc(NC(=O)CSc2nc(-c3cccs3)cc(C(F)(F)F)n2)c([N+](=O)[O-])c1 do in these assays?
IL-1B inflam inh: 6; D3 ag: 6; TDP1 cell CPT: -25%; DT40 TDP1 no CPT: inconclusive; ClpP mod: 1%; DRD3 antagonist: 11

What do the screens show for `COCCCNC(=S)N/N=C/c1ccc(O)cc1O`?
D3 ag: 32*; TDP1 cell CPT: inconclusive; DT40 TDP1 no CPT: inconclusive; DRD3 antagonist: -5

What do the screens show for `COc1ccc(OC)c(N(CC(=O)Nc2cccc(C(F)(F)F)c2)S(C)(=O)=O)c1`?
IL-1B inflam inh: 0; D3 ag: -8; TDP1 cell CPT: 10%; DT40 TDP1 no CPT: inconclusive; DRD3 antagonist: -10

What do the screens show for `c1ccc2oc(CCc3nc4ccccc4o3)nc2c1`?
IL-1B inflam inh: -6; D3 ag: 0; TDP1 cell CPT: 3%; DT40 TDP1 no CPT: 0%; ClpP mod: -3%; DRD3 antagonist: 10

How did Cc1ccc(-n2nnnc2SCC(=O)NC2CCCc3ccccc32)cc1 (configuration not stated) do in these assays?
IL-1B inflam inh: 1; D3 ag: -9; TDP1 cell CPT: inconclusive; DT40 TDP1 no CPT: 18µM*; ClpP mod: -1%; DRD3 antagonist: -21

What do the screens show for `COc1cccc(CN2C(=O)C3(SCC(=O)N3c3ccc(C)c(Cl)c3)c3ccccc32)c1` (configuration not stated)?
D3 ag: -10; ClpP mod: 1%

Results for Cc1cc(C)c2nc(SCC(=O)NNC(=O)c3ccco3)c(C)cc2c1 ?
IL-1B inflam inh: -10; D3 ag: 15; TDP1 cell CPT: -2%; DT40 TDP1 no CPT: inconclusive; DRD3 antagonist: 4

Results for COc1ccc(-n2c(=O)c(-c3cc(F)cc(F)c3)nc3cnc(N4CCNCC4)nc32)cc1 ?
TDP1 cell CPT: 15µM*; DT40 TDP1 no CPT: 21µM*

Results for CCCC1=NN(C(=O)CCc2ccccc2O)C(O)(C(F)(F)F)C1 (configuration not stated) ?
IL-1B inflam inh: 14; D3 ag: -6; TDP1 cell CPT: -16%; DT40 TDP1 no CPT: -7%; ClpP mod: 0%; DRD3 antagonist: -15

Results for COc1ccc(CNC(=O)c2ccc3nc(CCc4ccccc4)oc3c2)cc1 ?
D3 ag: -11; TDP1 cell CPT: inconclusive; DT40 TDP1 no CPT: -23%; ClpP mod: 0%

What do the screens show for `Cc1[nH]c(=O)n(C(C)C)c(=O)c1Br`?
IL-1B inflam inh: -2; D3 ag: 1; TDP1 cell CPT: 0%; DT40 TDP1 no CPT: -11%; DRD3 antagonist: -20

How did O=C(Cc1ccccc1)Nc1scc(-c2ccccc2)c1C(=O)N1CCOCC1 do in these assays?
IL-1B inflam inh: 16; D3 ag: 3; TDP1 cell CPT: inconclusive; DT40 TDP1 no CPT: inconclusive; ClpP mod: 0%; DRD3 antagonist: 16

How did O=C(CCCCC(=O)Sc1ccccc1)Sc1ccccc1 do in these assays?
IL-1B inflam inh: -96*; D3 ag: -4; TDP1 cell CPT: inconclusive; DT40 TDP1 no CPT: inconclusive; ClpP mod: 5%; DRD3 antagonist: 0

How did COc1ccc(-n2cc(C(=O)NCCc3ccc(C)cc3)c3ccccc3c2=O)cc1 do in these assays?
D3 ag: -9; TDP1 cell CPT: inconclusive; DT40 TDP1 no CPT: 21µM*; ClpP mod: -23%

How did COc1ccc(-c2cc(C(=O)N3CCN(c4ccccc4)CC3)no2)cc1OC do in these assays?
IL-1B inflam inh: 13; D3 ag: 6; TDP1 cell CPT: -29%; DT40 TDP1 no CPT: inconclusive; ClpP mod: -2%; DRD3 antagonist: 13

Results for COC(=O)[C@]1(C)N[C@H](CN(C)C(=O)c2ccccc2)[C@@H]2C(=O)N(Cc3ccccc3)C(=O)[C@@H]21 ?
IL-1B inflam inh: 25; D3 ag: 1; TDP1 cell CPT: 4%; DT40 TDP1 no CPT: -2%; ClpP mod: 0%; DRD3 antagonist: 12
